Measured values taken from the supplement of paper PMC11219838.
Values without a mark were called inactive.

test system: Meloidogyne hapla J2; assay: proportion of mobile M. hapla J2 relative to DMSO control (fraction of DMSO control); higher = more viable, less nematicidal, active = 0.7 or less; conditions: 60 µM; 5 days; temperature: 20 °C
How it was run: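 About 25 M. hapla J2 were placed in each well of a 96-well plate in distilled water, and compound was pinned in to a final 60 µM with 0.6% v/v DMSO. The sealed plates were shaken at 200 rpm at 20 °C for 5 days, after which 2 µL of 1 M NaOH went into each well. Mobility was then scored under the microscope and divided by the mean value from DMSO-only wells on the same plate. Each plate held eight such DMSO wells, and two biological replicates were averaged.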

Row | SMILES | proportion of mobile M. hapla J2
1 | O=C(CSc1nnc(-c2cccnc2)o1)c1ccc(Br)cc1 | 1.04
2 | COc1ccc(-c2nnc(SCC(=O)Nc3ccc(C(C)C)cc3)o2)cc1 | 0.967
3 | Cc1ccccc1OCc1nc(-c2cccs2)no1 | 0.753
4 | Brc1ccc(-c2noc(COc3ccc4c(c3)OCO4)n2)cc1 | 1.06
5 | Brc1ccc(-c2noc(-c3ccc4c(c3)OCO4)n2)cc1 | 1.03
6 | c1csc(-c2nnc(-c3cccs3)o2)c1 | 0.754
7 | Cc1ccc(-c2noc(-c3ccc(C)cc3)n2)cc1 | 1.01
8 | CC(C)Oc1ccc(-c2nc(-c3cccnc3)no2)cc1 | 0.899
9 | O=C(CSc1nnc(-c2ccncc2)o1)Nc1ccccc1Cl | 0.724
10 | O=C(CSc1nnc(-c2ccccc2Cl)o1)Nc1ccc(Br)cn1 | 0.851
11 | COc1ccc(-c2noc(CSc3nc4cc(C)ccc4[nH]3)n2)cc1 | 0.861
12 | Cc1cc(OCc2nc(-c3ccccn3)no2)ccc1Cl | 0.834
13 | CCCCCSc1nnc(-c2ccc(Cl)cc2Cl)o1 | 0.96
14 | COc1ccc(NC(=O)c2ccccc2-c2nc(-c3ccccc3C)no2)cc1 | 0.81
15 | CCN(C(=O)CSc1nnc(-c2ccncc2)o1)c1ccccc1 | 0.965
16 | CCc1ccc(OCc2nc(-c3ccccn3)no2)cc1 | 0.966
17 | c1ccc(COc2cccc(-c3nc(-c4ccccn4)no3)c2)cc1 | 1.03
18 | CCCCc1ccc(-c2nc(-c3cccnc3)no2)cc1 | 0.977
